The record followed here is PubChem BioAssay (NCI).

About 83,000 compounds went through this panel and 20% of them were active in at least one assay; those are over-represented in the sample as a whole.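 Single-dose data. Exposure time 48 hours. Values below 10 considered active.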 Unmarked numbers belong to inactive results. Activity calls are given as the source filed them.

Holding throughout (assay): NCI-60 one-dose screen, 48 h (100 = growth as untreated, 0 = no growth, -100 = all killed)
What all share (settings): 10 µM unless noted

For assay [1], the system named is HT29 colon.
The subject of assay [2] is SNB-75 CNS.
Assay [3] concerns SNB-19 CNS.
For assay [4], the system named is U251 CNS.
For assay [5], the system named is PC-3 prostate.
For assay [6], the system named is SK-MEL-5 melanoma.
In assay [7] the test system is LOX IMVI melanoma.
Assay [8] concerns SK-MEL-28 melanoma.
Assay [9] relates to SK-MEL-2 melanoma.
Assay [10] relates to UACC-62 melanoma.

Consider `Clc1ccc2oc3c(OCCCn4ccnc4)c4ccccc4nc3c2c1`, for which the growth is 36.7% in assay [1]; 68.5% in assay [2]; 73.5% in [3]; 61.6% in assay [4]; 68.9% in assay [5]; 92.8% in assay [6]. Moreover, the growth in [7] was 42.8%; in assay [8] it was 89.8%; in [9], 112%.

`COc1cc(/C=C/C(=O)c2ccccc2)ccc1Oc1nc(NCCO)nc(N2CCOCC2)n1`: the growth is 105% in assay [1]; 99.8% in assay [2]; 97.8% in assay [3]; 88.4% in [4]; 84.9% in assay [5]; 99.3% in [6]. The results for the growth in assay [8] and in assay [9] were 107% and 103%, respectively.

Take `COC(=O)C(Cc1ccccc1)NS(=O)(=O)/N=C1\NC(=O)NC1=C(Cl)Cl` (centres undefined): the growth in [1] was 127%; in assay [2], 106%; in assay [3], 94.2%; in assay [4] it was 106%; in assay [5], 90%; in assay [6], 98.1%. The growth was 102% in [8] and 60.3% in assay [9].

As to `CC1=C(C)C(=O)C(Nc2ccccc2)=C(Cl)C1=O`, the growth in assay [1] is 99.1%; in assay [2], 65.4%; in [3], 88.8%; in [4], 84.3%; in assay [5] it was 73.9%; in assay [10], 90.3%. For the same compound, the growth in assay [8] is 106%.

As for `Cc1cc(=O)oc2cc(OCCCOc3ccc(/C=C/C(=O)Nc4ccc(Cl)cc4)cc3)ccc12`, the growth in [1] was 98.1%; in assay [2] it was 73.3%; in assay [3], 89.6%; in [4], 56.4%; in assay [5] it was 67.7%; in [6] it was 55.9%. For the same compound, the figures for the growth in assay [7], in assay [8] and in [9] were 40.8%, 75.8% and 80.4%, respectively.

For the compound `COc1ccc(-c2nc3ccc(-c4nnc(SCC(=O)Nc5ccc(C(C)=O)cc5)o4)cc3[nH]2)cc1`, the growth in assay [1] was 116%; in assay [2] it was 92.6%; in assay [3], 119%; in assay [4], 104%; in [5], 104%; in assay [6] it was 93.5%. Besides, the growth in assay [7] is 108%; in assay [8], 112%; in assay [9], 134%.

`C=C1CC[C@H]2[C@@](C)(CCC3OC(c4ccc(OCc5cn(C6CC(OC(C)=O)C(OC(C)=O)C(COC(C)=O)O6)nn5)cc4)OC[C@]32C)[C@@H]1/C=C/C1=CCOC1=O` (some centres undefined): the growth in assay [1] is 84.1%; in assay [2], 94.8%; in assay [3], 88.3%; in [4], 92.9%; in [6], 0.123% (active); in [10], 70.5%. Also, the growth in [8] and in assay [9] was 100% each time.

Consider `C[C@@H]1CN(c2ccc3ncc(C#Cc4cncc(C(=O)Nc5ccc(CN6CCN(C)CC6)c(C(F)(F)F)c5)c4)n3n2)C[C@H](C)O1`, for which the growth was -65.8% (active) in assay [1]; -79.3% (active) in [2]; -4.76% (active) in [3]; -97.9% (active) in assay [4]; -94.5% (active) in assay [6]; -65.9% (active) in [10]. Also, the growth is -87.7% (active) in assay [7], -89.5% (active) in assay [8] and -89.7% (active) in assay [9].

For `CN(C)CCCOc1c2ccccc2nc2c1oc1ccc(Cl)cc12`, the growth was -43.4% (active) in assay [1]; 5.58% (active) in [2]; 16.1% in assay [3]; 16.7% in assay [4]; -16% (active) in [6]; -49.7% (active) in assay [10]. Moreover, the values for the growth in assay [7], in [8] and in [9] were -85.1% (active), 9.1% (active) and 9.55% (active), respectively.

For the compound `CSCCC(C(=O)O)N1C(=O)/C(=C/c2ccc(O)c(O)c2)SC1=S` (centres undefined), the growth is 105% in [1]; 93.6% in assay [2]; 97.9% in [3]; 93.4% in assay [4]; 99.9% in assay [6]; 103% in assay [7]. For the same compound, the growth in assay [8] is 99.5%.

`O=[N+]([O-])c1ccc(O)c2ncccc12`: the growth in assay [2] was 48.5%; in assay [3], 23.8%; in assay [4], 17.2%; in [5] it was 31.3%; in [6], 15.3%; in [10] it was 10.5%. Moreover, the growth in [7] was 25.2%; in [8], 29.1%.

`N/C(=N\c1nc2c(Cl)cc(Cl)cc2s1)C(Cl)(Cl)Cl`: the growth in [1] is 8.65% (active); in assay [2], 7.23% (active); in assay [3], 46.8%; in assay [4] it was 21%; in assay [6], 87%; in assay [10], 40.3%. The growth was 1.92% (active) in assay [7], 54.9% in assay [8] and 80.5% in assay [9].

With `C#Cc1nc(C2=C(C)C(=O)/C(=N/OC(C)=O)C2)cs1`, the growth in assay [1] was 115%; in assay [2], -46.3% (active); in assay [3] it was 96.2%; in [4], 98.1%; in assay [6], 97.3%; in assay [10], 80.3%. Further, the growth in assay [8] is 107%.

Take `O=C(c1ccc(O)cc1)C1[C@H](c2ccc(Cl)cc2)[C@@H](c2ccccc2)NC12C(=O)Nc1ccc(Cl)cc12` (some centres undefined): the growth in assay [1] is 4.23% (active); in [2] it was 46.2%; in [3], 63%; in assay [4], 29.6%; in assay [6], 67.3%; in assay [7] it was 26.8%. Further, the growth in assay [8] was 76.2%.

As for `COc1ccc(C(=O)c2cc(C(=O)/C=C/c3c(Cl)cccc3Cl)c3cc(C)ccn23)cc1`, the growth in [1] was 103%; in [2], 76.7%; in assay [3] it was 98.8%; in [4], 100%; in assay [10], 94%; in [8], 108%. Also, the growth in assay [9] was 101%.

`COc1ccc(NC2=C(Cl)C(=O)C(C)=C(C)C2=O)cc1OC`: the growth is 101% in assay [1]; 126% in [2]; 84.7% in assay [3]; 77.7% in assay [4]; 67.9% in [5]; 108% in assay [8]. In addition, the growth in assay [9] is 83.7%.

With `CN(C)S(=O)(=O)c1oc(-c2ccccc2)nc1C#N`, the growth in [1] is 35.1%; in assay [2] it was 96.1%; in assay [3] it was 96.1%; in [4] it was 88.8%; in [6], 93.1%; in assay [10] it was 97.9%. The figures for the growth in [7], in assay [8] and in assay [9] were -80.7% (active), 87.8% and 110%, respectively.

On to `COc1ccccc1C(=O)CSc1nc(Nc2ccc(S(N)(=O)=O)cc2)c2ccccc2n1`, for which the growth in assay [1] was 102%; in [2], 106%; in [3], 85.7%; in assay [4] it was 93%; in assay [6], 91.7%; in [10] it was 88.6%. Besides, the growth was 16.1% in [7], 96.8% in [8] and 98.1% in [9].

Consider `C=CCSc1ccc2c(c1)C(N1CCNCC1)=Nc1ccccc1O2`, for which the growth in [1] is 44.2% [8.25 µM]; in assay [2] it was 79.8% [8.25 µM]; in assay [3], 82.7% [8.25 µM]; in assay [4], 61.3% [8.25 µM]; in [6] it was 85.5% [8.25 µM]; in [10] it was 91.6% [8.25 µM]. Further, the growth in [7] was 51.5% [8.25 µM]; in [8], 80.3% [8.25 µM]; in assay [9], 92.3% [8.25 µM].

In the case of `Cc1[nH]nc2ncc(C#Cc3cncc(C(=O)Nc4ccc(CN5CCN(C)CC5)c(C(F)(F)F)c4)c3)cc12`, the growth in [1] is 9.72% (active); in assay [2], -6.21% (active); in assay [3], 50.5%; in assay [4] it was 40.5%; in [6] it was 40.2%; in assay [10], -15.8% (active). Moreover, the results for the growth in assay [7], in [8] and in assay [9] were -23.4% (active), -11.4% (active) and -44.6% (active), respectively.

On to `COC(=O)c1ccc(NC(=S)N2CCc3ccc([N+](=O)[O-])cc3C2)cc1O`, for which the growth in assay [1] is 109%; in assay [2], 112%; in assay [3], 97.6%; in [4] it was 111%; in assay [6] it was 100%; in assay [10], 99.2%. Besides, the growth in assay [8] was 106%; in assay [9], 122%.

As to `CCN1C(=S)N(CC)C2C1NN=C1SC(c3ccccc3)=CC(=O)N12` (centres undefined), the growth was 106% in assay [1]; 129% in [2]; 98.5% in assay [3]; 103% in assay [4]; 99.7% in [6]; 92.6% in assay [10]. Moreover, the growth in assay [7] is 100%; in assay [8], 99.5%; in assay [9] it was 98.2%.

Regarding `O=C1Nc2cc(Cl)ccc2/C1=C\c1ccc(OCc2ccc(Br)cc2F)cc1`, the growth is 0.627% (active) in [1]; -72.8% (active) in assay [2]; -41.3% (active) in [3]; -68.5% (active) in assay [4]; -12.1% (active) in assay [6]; -74.3% (active) in [10]. The values for the growth in assay [7], in [8] and in assay [9] were -92.8% (active), -63% (active) and -42.8% (active), respectively.

As for `C#Cc1nc(C2=C(C)/C(=N/OCc3ccccc3)CC2)cs1`, the growth is 67% in [1]; -88.4% (active) in [2]; 72.8% in assay [3]; 37.6% in assay [4]; 85.7% in assay [6]; 62.5% in assay [10]. The growth was 94.6% in assay [8] and 98.7% in assay [9].

As for `CCOC(=O)c1sc(N)c(C(=O)OCC)c1C`, the growth in assay [1] was 43.4%; in [2] it was 36%; in assay [3] it was 71.7%; in [4], 44.2%; in assay [10] it was 57.7%; in assay [8], 78.8%. The growth in assay [9] was 75.2%.

As for `COc1ccc(Cc2nn(CC(=O)N/N=C/c3ccc(Cl)cc3)c(=O)c3c(C)noc23)cc1`, the growth in assay [1] was 92.4%; in assay [2], -4.27% (active); in assay [3], 67.5%; in assay [4], 71.4%; in [5], 78.9%; in assay [8], 97.9%. For the same compound, the growth in [9] is 90.8%.

As to `O=C1c2c(c3c4cc(Br)ccc4[nH]c3c3ccc4ccccc4c23)C(=O)N1CCO`, the growth in assay [1] was 89.9%; in [2] it was 128%; in assay [3], 85.6%; in [4], 74.3%; in [6], 100%; in [10] it was 72.6%. In addition, the growth in assay [7] was 66.4%; in assay [8], 99.8%; in assay [9] it was 110%.

In the case of `Cc1cccc2sc(/N=C(\N)C(Cl)(Cl)Cl)nc12`, the growth is 105% in assay [1]; 81.6% in assay [2]; 90.3% in assay [3]; 95.1% in assay [4]; 99.6% in [6]; 97.6% in assay [10]. In addition, the growth in assay [7] was 113%; in assay [8] it was 112%.

As to `COc1cc(/C=C/C(=O)c2ccc(C(F)(F)F)cc2)ccc1Oc1nc(NCCO)nc(N2CCOCC2)n1`, the growth in assay [1] is 96.2%; in [2], 91.4%; in [3] it was 87.6%; in assay [4], 70.1%; in assay [6] it was 94%; in assay [10], 78.7%. Further, the growth in assay [8] was 96.1%; in assay [9] it was 98.8%.

`OC1CCc2c(-c3ccc4ncnc(N5CCc6cc(F)c(Cl)cc65)c4c3)cncc21` (centres undefined): the growth in [1] is 65.6%; in assay [2], 31.7%; in assay [3], 57.2%; in assay [4], 69.6%; in [6], 54%; in [10], 43.5%. Besides, the growth in assay [7] is 54%; in assay [8], 73.6%; in assay [9], 46.7%.

As for `CCN(CC)c1ccc(C=O)c(OCc2cn(CC(=O)Nc3ccc(Cl)cc3)nn2)c1`, the growth in assay [1] was 73.2%; in assay [2], 103%; in [3], 69%; in assay [4], 53.7%; in assay [6] it was 92.7%; in [7] it was 58.8%. The growth is 92.7% in [8] and 89.7% in [9].
